We go through 40 compounds from PubChem BioAssay (Tox21).

Each structure is given as a SMILES string. Results filed as inconclusive are left out. A call without a number means that no potency is given here. Unmarked numbers belong to inactive results. Active and inactive are the calls of the source. Calls come from the whole dose curve; as a rule, active = well fitted activation curve with a large enough effect in the repeat runs; inconclusive = weak or mixed curves; inactive = flat fitted curve, though single readings scatter.

The experiment can be described thus: A CellTox Green Cytotoxicity Assay to monitor cytotoxicity in HEK293 cells - 32 hour (AID 1224881). Note: nearly all actives have a fitted effect of over 40% in size. Conditions: CellTox Green fluorescence; series mostly up to 76.8 µM. An excerpt: National Center for Advancing Translational Sciences [NCATS]
NIH Chemical Genomics Center [NCGC]
U.S. Environmental Protection Agency [EPA]
National Institutes of Environmental Health Sciences [NIEHS]
National Toxicology Program [NTP]
Cell-based models are critical for drug discovery. Determining the natural cytotoxic effects resulting from test compounds is an essential research activity. A CellTox Green Cytotoxicity Assay to monitor cytotoxicity in real time of continues cell culture during 40 hours of the compound treatment was used to screen Tox21 10K library compounds in Hek293 cells. CellTox Green Cytotoxicity Assay is a nonlytic, homogeneous, biofluorescent method to measure cytotoxicity in cell culture after experimental manipulation. The assay system uses a proprietary asymmetric cyanine dye that is excluded from viable cells but preferentially stains the dead cell's DNA. […] Viable cells produce no appreciable increases in fluorescence. Therefore, the fluorescence signal produced by the binding interaction with dead cell DNA is proportional to cytotoxicity.
The mixture of Hek293 cell suspension and reagents were dispensed at 600cells/6 ul/well in 1536-well tissue culture treated black solid bottom plates using a Multidrop dispenser. After the assay plates were incubated at a 37 C/5% CO2 incubator for 5 hours, 23 nL of compounds dissolved in DMSO, positive and negative controls was transferred to the assay plate by a pintool work station. The plates were incubated at 37 C for 40 hours. The fluorescence intensity were measured at 0h, 8h, 16h, 24h, 32h and 40h time points using ViewLux plate reader during compound treatment.
Turning to `CCCCCCCCC(=O)Cl`, the Potency entry was “inactive”.

`Nc1nnc(-c2cccc(Cl)c2Cl)c(N)n1`: the Potency result was “inactive”.

As for `CC(C)(C)OC(=O)c1ccc(O)cc1`, the Potency result was “inactive”.

For `c1ccc2c(c1)ccc1c3ccccc3ccc21`, the Potency result was “inactive”.

Take `C=COCCOCCOCCOC=C`: the Potency result was “inactive”.

Take `CCCCNc1ccc(C(=O)OCCN(C)C)cc1`: the Potency entry was “inactive”.

Consider `OCCC(F)(F)C(F)(F)C(F)(F)C(F)(F)C(F)(F)C(F)(F)C(F)(F)C(F)(F)F`, for which the Potency entry is “inactive”.

Regarding `CCCCCCCCCCl`, the Potency entry was “inactive”.

As to `NCCS`, the Potency result is “inactive”.

`C=CCCCCCCCCCCCC`: the Potency result was “inactive”.

With `On1nnc2ccccc21`, the Potency entry was “inactive”.

Consider `CC(=O)NCCCCCC(=O)O`, for which the Potency entry is “inactive”.

Regarding `CCOCCOC(=O)/C=C/c1ccc(OC)cc1`, the Potency entry was “inactive”.

For the compound `Cc1cccc(C)c1OCC(C)N` (stereo not given), the Potency result was “inactive”.

For the compound `CCCN1C[C@H](CSC)C[C@@H]2c3cccc4[nH]cc(c34)C[C@H]21`, the Potency result was “inactive”.

`O=C(NCCc1c[nH]c2ccccc12)c1cccnc1`: the Potency entry is “inactive”.

With `CC(C(=O)O)c1ccc2c(c1)CC(=O)c1ccccc1S2` (stereo not given), the Potency result was “inactive”.

Regarding `CC(=O)OC(C)OC(=O)C(C)c1ccc(-c2ccccc2)c(F)c1` (stereo not given), the Potency entry was “inactive”.

Take `CCCCCOC(=O)CCC`: the Potency entry is “inactive”.

With `O=C1CCCC(=O)O1`, the Potency entry was “inactive”.

As to `N[C@@H](CCC(=O)Nc1ccc([N+](=O)[O-])cc1)C(=O)O`, the Potency result was “inactive”.

Regarding `O=C(O)c1ccc(Cl)cc1Cl`, the Potency entry was “inactive”.

Consider `O=C(O)c1cc(Br)c(O)c(Br)c1`, for which the Potency result was “inactive”.

Consider `C=C(C)C(=O)OCC(C)(C)COC(=O)C(=C)C`, for which the Potency result was “inactive”.

Take `CC(C)(C)c1cc(CCC(=O)NN)cc(C(C)(C)C)c1O`: the Potency result is “inactive”.

In the case of `O=C(O)C(=O)Cc1ccccc1`, the Potency entry is “inactive”.

`CC(C)CC(=O)O`: the Potency entry was “inactive”.

For the compound `CNC(=O)[C@H]1O[C@@H](n2cnc3c(NCc4cc(Cl)ccc4OCc4cc(C)no4)ncnc32)[C@H](O)[C@@H]1N`, the Potency entry is “inactive”.

For the compound `CC(C)NCC(O)COc1cccc2[nH]ccc12` (stereo not given), the Potency result was “inactive”.

Regarding `CCOC(=O)CC(=O)c1ccccc1`, the Potency result is “inactive”.

For `O=C(O)c1cc(Cl)cc([N+](=O)[O-])c1Cl`, the Potency entry is “inactive”.

As to `CCCCCCCC/C=C\CCCCCCCC(=O)OCCCC`, the cytotoxicity increase is -35.2% [at 15.8 µM].

Turning to `Cc1c(I)c(=O)n(-c2ccccc2)n1C`, the Potency result is “inactive”.

`CC(=O)N[C@@H](CCC(=O)O)C(=O)O`: the Potency entry is “inactive”.

For the compound `O=C(O)Cc1ccc(Cl)cc1Cl`, the Potency result is “inactive”.

Regarding `COc1cc2c(cc1OC)[C@@H]1CC(=O)[C@@H](CC(C)C)CN1CC2`, the Potency result was “inactive”.

Regarding `COc1cc(C(=S)N2CCOCC2)cc(OC)c1OC`, the Potency entry was “inactive”.

In the case of `CC(C)NCC(O)COc1ccc(COCCOC(C)C)cc1` (stereo not given), the Potency result is “inactive”.

Consider `CCc1ccc(C=O)cc1`, for which the Potency entry was “inactive”.

In the case of `CCOC(=O)[C@H](CCc1ccccc1)N[C@@H](C)C(=O)N1C(=O)N(C)C[C@H]1C(=O)O`, the Potency entry was “inactive”.
